Laboratory results: paper PMC4336329 (PLoS ONE, 2015)
The whole screen tested about 310,000 compounds, of which about 14,000 (4.5%) showed an effect of 50% or more. The effect is printed as a negative number. The sample holds strong results, similar compounds and a random draw of the others, so the mix is not that of the screen.

Each molecule was assayed against human ether-à-go-go-related gene (hERG) potassium channel (human, UniProt Q12809) (assay: primary screen, population patch clamp on CHO cells stably expressing hERG; higher = less effect of the substance).
Chain of human ether-à-go-go-related gene (hERG) potassium channel (Q12809 whole entry, looked up): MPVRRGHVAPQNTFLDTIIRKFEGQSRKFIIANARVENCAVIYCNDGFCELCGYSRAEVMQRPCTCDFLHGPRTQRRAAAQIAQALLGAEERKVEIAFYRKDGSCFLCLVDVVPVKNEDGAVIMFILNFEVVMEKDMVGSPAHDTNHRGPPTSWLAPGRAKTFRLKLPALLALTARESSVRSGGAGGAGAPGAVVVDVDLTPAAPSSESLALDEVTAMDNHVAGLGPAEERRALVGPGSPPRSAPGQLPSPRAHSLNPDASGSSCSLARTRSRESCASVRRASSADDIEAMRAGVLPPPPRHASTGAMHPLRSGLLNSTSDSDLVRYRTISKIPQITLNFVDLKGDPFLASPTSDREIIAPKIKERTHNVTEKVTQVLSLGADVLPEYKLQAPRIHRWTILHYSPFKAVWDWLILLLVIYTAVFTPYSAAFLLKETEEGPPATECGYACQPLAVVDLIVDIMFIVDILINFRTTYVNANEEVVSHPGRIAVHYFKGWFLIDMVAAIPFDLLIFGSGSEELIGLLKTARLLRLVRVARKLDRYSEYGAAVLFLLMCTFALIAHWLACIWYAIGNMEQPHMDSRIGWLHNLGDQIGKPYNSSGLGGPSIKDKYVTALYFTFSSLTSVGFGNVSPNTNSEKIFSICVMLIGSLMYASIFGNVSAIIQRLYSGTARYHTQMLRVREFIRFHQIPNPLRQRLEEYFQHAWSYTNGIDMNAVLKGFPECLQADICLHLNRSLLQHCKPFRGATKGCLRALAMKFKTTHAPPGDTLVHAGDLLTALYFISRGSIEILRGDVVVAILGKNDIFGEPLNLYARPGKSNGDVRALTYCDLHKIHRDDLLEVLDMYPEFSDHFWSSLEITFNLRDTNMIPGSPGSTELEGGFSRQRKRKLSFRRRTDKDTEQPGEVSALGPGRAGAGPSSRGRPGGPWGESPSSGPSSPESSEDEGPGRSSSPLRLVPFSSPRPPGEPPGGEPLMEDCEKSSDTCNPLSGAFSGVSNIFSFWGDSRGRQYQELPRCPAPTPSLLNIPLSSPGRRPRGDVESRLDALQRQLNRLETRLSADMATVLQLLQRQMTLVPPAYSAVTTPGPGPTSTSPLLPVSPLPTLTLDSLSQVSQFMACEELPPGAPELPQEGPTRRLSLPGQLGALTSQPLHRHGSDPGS
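Also: peak tail current of the secondary pulse compared with the same well before compound.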

Row | SMILES | hERG current change (%, negative = inhibition) at 10uM
1 | CS(=O)(=O)N(CC(=O)N1CCN(c2cccc(Cl)c2)CC1)c1cccc(F)c1 | -33.8%
2 | Oc1cc2c(cc1CN1CCN(c3ccc(F)cc3)CC1)OCO2 | -1.5%
3 | Cc1ccc2nc3c(c(Nc4ccc(O)cc4)c2c1)CCC3.Cl | -21.2%
4 | C#CCOCCOCCOCCNc1nc(N2CCN(C(=O)Cn3cc(CCO)nn3)CC2)nc(N2CCN(C(=O)[C@H]([C@@H](C)O)n3cc(CCCC[NH3+])nn3)CC2)n1.[Cl-] | 12.3%
5 | O=C(Nc1ccc(Cc2ccncc2)cc1)c1ccc(N2CCOCC2)c([N+](=O)[O-])c1 | -59.1%
6 | Cc1ccsc1C1C(C#N)=C(N)Oc2n[nH]c(C)c21 (stereo not shown) | 18.7%
7 | CCC(C)N(C)C1CCN(C(=S)Nc2cccc(SC)c2)CC1 (stereo not shown) | -45.8%
8 | CC1(C)CN(c2ccc(N3CC(C)(C)C3=O)cc2)C1=O | 4.66%
9 | CC1(C)N=C(N)NC(Nc2ccccc2)=N1 | 2.96%
10 | COCCN(CCOC)C(=O)c1ccc(CSc2nc3ccccc3s2)cc1 | -21.8%
11 | COC(=O)c1ccccc1NC(=O)c1cc2n(n1)C(C(F)F)CC(C(F)F)N2 (stereo not shown) | 14%
12 | Cc1ccccc1N1CCN(CCCCN2C(=O)C3CCCN3C2=O)CC1.Cl.O (stereo not shown) | -65.4%
13 | O=C(OCC(=O)N1CCN(C(=O)c2ccco2)CC1)c1ccccc1OCc1ccc(Cl)cc1 | -35.3%
14 | COc1ccccc1N1CCc2c(C)nc3c(OC)cccc3c21 | -61%
15 | N#Cc1ccc(OCc2nnc(SCC(=O)c3ccccc3)n2-c2ccccc2)cc1 | -40.8%
16 | COc1ccc(C2(c3ccc(O)cc3O)CC(c3ccccc3Cl)NC(=S)N2)cc1 (stereo not shown) | -15%
17 | Cc1ccc(NC(=O)CSc2ccc(-c3cccnc3)nn2)cc1 | -12.3%
18 | CC(C)[C@H](NC(=O)OCc1ccccc1)C(=O)OCc1cc(=O)oc2cc(O)ccc12 | -46.7%
19 | COc1ccc(S(=O)(=O)N2CCN(C3Cc4ccccc4C3)CC2)cc1 | 11.8%
20 | O=C(Nc1ccncc1)c1cc(S(=O)(=O)N2CCOCC2)ccc1Cl | -46.6%
21 | COc1ccccc1NC(=O)c1ccccc1NS(C)(=O)=O | -1.12%
22 | CCC(C)NCCCOc1cc(Cl)ccc1Cl.O=C(O)C(=O)O (stereo not shown) | -42.3%
23 | CCOC(=O)C1(Cc2cccc(F)c2)CCN(Cc2ccc(COC)o2)CC1 | -23.5%

Row | SMILES | hERG current change (%, negative = inhibition) at 10uM
24 | Cc1c(Cl)cccc1Nc1nc(N)nc(CN2CCc3ccccc3C2)n1 | -33%
25 | O=C(NC1CC2CCC1C2)C1CCN(S(=O)(=O)c2ccc(-c3nn[nH]n3)cc2)CC1 (stereo not shown) | 14.4%
26 | CCOc1cc(NC2CS(=O)(=O)CC2O)c(OCC)cc1NC(=O)c1ccccc1 (stereo not shown) | 5.95%
27 | Br.Cc1ccc(C2=CSC3=NCCN23)c(C)c1 | -26.8%
28 | Cc1ccc(S(=O)(=O)NC(=NC2CCCCC2)c2ccccc2)cc1 | -55.2%
29 | O=S(=O)(c1ccc(Cl)cc1)N1CCC(c2nc3ccccc3[nH]2)CC1 | 1.05%
30 | Cc1cccc(OCC(=O)N(Cc2ccc(C)o2)C2CCS(=O)(=O)C2)c1 (stereo not shown) | -42.6%
31 | COc1ccc(CCNC(=O)c2ccc(CN3CCC(Cc4ccccc4)CC3)cc2)cc1OC | -67.9%
32 | Clc1cccc(Cl)c1C1N2CCCN12 (stereo not shown) | 11.4%
33 | Cn1c(=O)c2c(ncn2CC(COCc2ccccc2)OCc2ccccc2)n(C)c1=O (stereo not shown) | -12.1%
34 | N#Cc1ccc(Oc2cc(C(F)(F)F)nc(-c3ccccn3)n2)cc1 | 5.26%
35 | O=C(O)c1cnn(-c2ccccc2)c1-n1cccc1 | 9%
36 | COc1ccc(CN2CCC(C(=O)Nc3ccc(Oc4ccccc4)nc3)CC2)cc1F | -71.6%
37 | CC(=O)Nc1ccc(S(=O)(=O)NCCc2ccc(F)cc2)cc1 | -10.7%
38 | CCN(Cc1ccncc1)Cc1ccc(OC)cc1OC.O=C(O)C(=O)O | -51.4%
39 | CCC(C)NS(=O)(=O)c1cccs1 (stereo not shown) | 7.86%
40 | CCOC(=O)C1(Cc2ccccc2)CCN(Cc2cn[nH]c2-c2ccccc2)CC1 | -28.8%
41 | CC1CCCN(CC(=O)Nc2ccc(S(=O)(=O)N3CCCCC3)cc2)C1 (stereo not shown) | -15.7%
42 | COc1ccc(OCC(O)CN(C)C(=O)/C=C/c2cccc([N+](=O)[O-])c2)cc1 (stereo not shown) | -80.5%
43 | O=C(C[n+]1cc(-c2ccc(F)cc2)n2c1CCC2)Nc1nc(-c2ccc(F)cc2)cs1.[Cl-] | -76.7%
44 | COc1ccc(C(=O)C2CCCN(Cc3ccon3)C2)c(OC)c1 (stereo not shown) | -53.9%
45 | COc1ccc2oc(C(=O)OCC(=O)N3CC(C)CC(C)C3)c(C)c2c1 (stereo not shown) | -56.1%
46 | N#Cc1nc(-c2ccccc2)oc1N1CCC(C(N)=O)CC1 | 9.26%

Row | SMILES | hERG current change (%, negative = inhibition) at 10uM
47 | CCN(C(=O)CSc1ccc2ccccc2n1)C1CCS(=O)(=O)C1 (stereo not shown) | -7.61%
48 | CC1(C)CC(=O)C2=C(C1)OC(N)=C(C#N)C2c1ccccc1 (stereo not shown) | -14.4%
49 | COc1ccc(S(=O)(=O)N2CCOC2CNC(=O)C(=O)NCc2ccccn2)cc1C (stereo not shown) | 11.6%
50 | Cc1ccc2nc(-c3ccncc3)c(NC3CCCC3)n2c1 | -54.2%
51 | O=C(CSc1ccc2nnc(-c3ccccn3)n2n1)NCc1ccc2c(c1)OCO2 | -74.4%
52 | OC1(Cc2cc(-c3ccccc3)no2)CCN(CCCc2ccccc2)CC1 | -77%
53 | COc1ccc2c(c1)C(C)CC(C)(C)N2C(=O)CSc1ncn[nH]1 (stereo not shown) | -10.9%
54 | CCCCN(CC)C(=O)C1CCC(=O)N(c2ccc(OC)cc2)C1c1ccc(OC)c(OC)c1 (stereo not shown) | -10.2%
55 | N#Cc1nc(Cc2cccc3ccccc23)oc1NCCN1CCCCC1 | -60.3%
56 | CC1CN(C(=O)CSc2nnc(NC(=O)NC(C)(C)C)s2)CC(C)O1 (stereo not shown) | 19%
57 | CCOCC(=O)Nc1cc([N+](=O)[O-])ccc1OC | 15.7%
58 | CN1CCN(CCCC(=O)c2ccc(C3CCCC3)cc2)CC1.Cl.O | -50%
59 | CC(C(=O)NC1CCCC1)N1CCN(S(=O)(=O)c2ccc(C(C)(C)C)cc2)CC1 (stereo not shown) | -19.8%
60 | Cc1cccc(-c2nnc(SCc3nc4ccccc4[nH]3)n2Cc2ccco2)c1 | -48.8%
61 | S=c1[nH]nc(COc2ccccc2)n1/N=C/C=C/c1ccco1 | 3.42%
62 | Cc1ccc(C)c(C2=CSC3=NS(=O)(=O)CCN23)c1 | 12.3%
63 | COc1ccccc1CN(Cc1ccco1)S(=O)(=O)c1ccc(-n2cnnn2)c(OC)c1 | 7.21%
64 | Cc1cccc(NC(=S)N(CCCN2CCOCC2)Cc2ccco2)c1 | -29.9%
65 | COc1ccc(-n2cnc3cc(NS(=O)(=O)c4ccccc4)ccc32)cc1 | 7.83%
66 | Cc1sc2ncnc(SCC(=O)N3CCCC3)c2c1C | 2.1%
67 | CC1CCCCN1S(=O)(=O)c1ccc(NC(=O)c2cccc(-n3cnnn3)c2)cc1 (stereo not shown) | -18.4%
68 | O=C(CCNC(=O)c1ccccc1Cl)NCCCSc1ccccc1 | -8.64%
69 | CCOc1ccc(OCC)c(NC(=O)C2CCCN(C(=O)c3ccc(Cl)cc3)C2)c1 (stereo not shown) | -34%

Row | SMILES | hERG current change (%, negative = inhibition) at 10uM
70 | CCN1CCN(CCCNC(=O)CCC(=O)N2CC(C)Oc3ccc(C)cc32)CC1 (stereo not shown) | -12.5%
71 | COc1ccc(NC(=O)CSc2ccc3nnc(-c4cccnc4)n3n2)c(OC)c1 | -32.4%
72 | CCCC(O)(CCN1CCOCC1)c1ccc(Br)cc1.Cl (stereo not shown) | -20.7%
73 | COc1ccccc1CNC(=O)c1ccc(OC(C)C)cc1 | 17.6%
74 | NC(=O)c1ccc(-n2nnnc2SCC(=O)Nc2ccccc2)cc1 | 14.3%
75 | Cc1ccccc1C1NS(=O)(=O)N=C1N (stereo not shown) | 23.3%
76 | Cc1ccc(OCC(=O)NC(C)c2ccc(Cl)c(Cl)c2)c([N+](=O)[O-])n1 (stereo not shown) | -21.4%
77 | CC(C)c1nc(N2CCN(C(=O)c3ccco3)CC2)c(C#N)c2c1COC(C)(C)C2 | -71.5%
78 | Cc1ccc(N(C(=O)CCC(=O)Nc2ccccn2)C(C(=O)NC(C)C)c2ccc(F)cc2)cc1 (stereo not shown) | 21.4%
79 | CC1(C)NC(=O)N(CCCC(=O)Nc2ccc(C(F)(F)F)cc2)C1=O | -16.9%
80 | CCC(O)(CC)C(=O)N/N=C/c1cc(Br)cc(Br)c1O | -1.02%
81 | Cc1csc(SCC(=O)Nc2sccc2C#N)n1 | -0.612%
82 | COc1cccc(CN2CC(C(=O)N3CCN(c4ccc(Cl)cc4)CC3)CCC2=O)c1 (stereo not shown) | -70.9%
83 | Cc1cccc(N(C(=O)c2csnn2)C(C(=O)NCc2ccccc2)c2cccs2)c1 (stereo not shown) | -9.49%
84 | Cc1ccc(NC(=O)c2ccc(Oc3ncccn3)cc2)cc1 | 12.2%
85 | O=C(NCCc1ccccc1)C1CCC(=O)N(Cc2cccc(C(F)(F)F)c2)C1 (stereo not shown) | -14.2%
86 | O=[N+]([O-])c1ccc(Nc2nc(NCCO)nc(N3CCCC3)n2)cc1 | -58.3%
87 | N#Cc1nc(Cc2cccc3ccccc23)oc1NCCN1CCOCC1 | -20.3%
88 | FC(F)(F)c1cccc(NC(=S)N2CCN(c3cccc(C(F)(F)F)c3)CC2)c1 | 16.6%
89 | COc1ccc(CCNCc2ccc(OC)c(OC)c2OC)cc1 | -37.6%
90 | COc1ccc(CCN(C)C(=O)c2cc(-c3ccccc3)nc3ccc(C)cc23)cc1OC | -52.1%
91 | CCSc1nsc(NC(=O)Nc2cccc(C(C)=O)c2)n1 | 10.5%
